# Source: PubChem BioAssay (EPA / NIEHS)
# Records with an inconclusive call do not appear. Active and inactive are the calls of the source. Rule for the calls, unless noted: active = hit-call score of the fitted dose curve at least 0.9, where 1 is the maximum; inactive = score below 0.9.
# Experiments:
# [1] = VALA_TUBHUV_Agonist_TubuleLength: VALA Sciences human Umbilical Vein Endothelial Tubule Formation (TUBHUV) Agonism Assay (AID 2284337; active = hit-call score of the fitted dose curve at least 0.9, where 1 is the maximum)
# How it was run: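 Tubule length quantified by CD31 immunofluorescence imaging after fixation. HUVEC-HDF co-cultures (1:3) pre-grown 3 days with 10 ng/ml VEGF, then dosed 3 days in VEGF medium; 0.1 % DMSO vehicle baseline.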
# [2] = VALA_TUBIPS_Agonist_CellCount: Viability Assessment in the VALA Sciences human iPS-derived Endothelial Tubule Formation (TUBIPS) Agonism Assay (AID 2284338; active = hit-call score of the fitted dose curve at least 0.9, where 1 is the maximum)
# [3] = tested on: SRY-box transcription factor 17 (SOX17) Protein Expression, Deisenroth Lab, SOX17 (gene 64321); assay: CCTE_Deisenroth_DEVTOX-GLR_legacy_Sox17: (Legacy) CCTE's DevTox GLR-Endo Assay Evaluation of SRY-box transcription factor 17 (SOX17) Protein Expression, Deisenroth Lab (AID 2284341); details: actives raise or lower the signal
# Description: CCTE_Deisenroth_DEVTOX-GLR_legacy assay is a cell-based, multiplex-readout assay that uses RUES2-GLR, a human pluripotent cell line, with measurements taken at 48 hours after chemical dosing in a 384-well microplateCCTE_Deisenroth_DEVTOX-GLR_legacy_Sox17 is one of 4 assay components calculated from the CCTE_Deisenroth_DEVTOX-GLR_legacy assay and it measures an increase in the percentage of cells in an endoderm state. It is designed to make measurements of inducible reporter a form of fluorescent protein induction as detected with optical fluorescence microscopy. Percentage Sox17+ cells are determined by calculating the number of Sox17+ cells divided by cell count. A cell is Sox17+ if the cell Sox17 mean intensity is 5x BMAD above the pluripotent control median cell Sox17 mean. The assay endpoints were analyzed with bidirectional fitting relative to 0.2% DMSO control in the CCTE_Deisenroth_DEVTOX-GLR_Endo assay.Data from the assay component CCTE_Deisenroth_DEVTOX-GLR_legacy_Sox17 was analyzed into 1 assay endpoint. This assay endpoint, CCTE_Deisenroth_DEVTOX-GLR_legacy_Sox17, was analyzed with bidirectional fitting relative to DMSO as the negative control and baseline activity. […] Furthermore, this assay endpoint can be referred to as a primary readout, because this assay has produced multiple assay endpoints where this one serves as a measure of endoderm differentiation. […]
# [4] = tested on: SRY-box transcription factor 2 (SOX2) Protein Expression, Deisenroth Lab, SOX2 (gene 6657); assay: CCTE_Deisenroth_DEVTOX-GLR_legacy_Sox2: (Legacy) CCTE's DevTox GLR-Endo Assay Evaluation of SRY-box transcription factor 2 (SOX2) Protein Expression, Deisenroth Lab (AID 2284346)
# How it was run: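 Two exposures, 24 h apart, during 48 h defined-media differentiation of seeded RUES2-GLR cells; nuclei-stained cells imaged. Sox2 positivity called at 5x BMAD above endoderm control median, DMSO median subtracted.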
# [5] = tested on: SRY-box transcription factor 17 (SOX17) Protein Expression, Deisenroth Lab, SOX17 (gene 64321); assay: CCTE_Deisenroth_DEVTOX-GLR_Endo_SOX17: CCTE's DevTox GLR-Endo Assay Evaluation of SRY-box transcription factor 17 (SOX17) Protein Expression, Deisenroth Lab (AID 2284413)
# Description: CCTE_Deisenroth_DEVTOX-GLR_Endo assay is a cell-based, multiplex-readout assay that uses RUES2-GLR, a human pluripotent cell line, with measurements taken at 48 hours after chemical dosing in a 384-well microplateCCTE_Deisenroth_DEVTOX-GLR_Endo_SOX17 is 1 of 4 assay components calculated from the CCTE_Deisenroth_DEVTOX-GLR_Endo assay and it measures the percentage of cells in an endoderm state. Using a type of inducible fluorescent protein reporter, gain-of-signal activity can be used to understand changes in gene expression with fluorescent microscopy. The percentage of SOX17+ cells are determined by calculating the number of SOX17+ cells divided by the cell count. To generalize the intended target to other relatable targets, this assay component is annotated to the transcription factor intended target family, where the subfamily is SRY-related HMG-box.Data from the assay component CCTE_Deisenroth_DEVTOX-GLR_Endo_SOX17 was analyzed as 1 assay endpoint. The endpoint is the percent change in SOX17+ cell population relative to the 0.2% DMSO control in the CCTE_Deisenroth_DEVTOX-GLR_Endo assay. This assay endpoint can be referred to as a primary readout since this assay has produced multiple assay endpoints where this one serves as a measure of endoderm differentiation.
# All assay protocols are aligned to the DevTox GLR-Endo assay workflow. […]
# [6] = tested on: Brachyury (BRA) Protein Expression, TBXT (gene 6862); assay: CCTE_Deisenroth_DEVTOX-GLR_Endo_BRA: CCTE's DevTox GLR-Endo Assay Evaluation of Brachyury (BRA) Protein Expression, Deisenroth Lab (AID 2284417)
# How it was run: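 Read-out: BRA+ cell count divided by total cell count by high-content imaging (5 fields per well), expressed relative to 0.2% DMSO solvent control. RUES2-GLR cells dosed twice over a 48 h differentiation; concentrations 1 nM - 200 uM.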
# [7] = CCTE_Deisenroth_DEVTOX-GLR_Endo_CellCount: Viability Assessment in CCTE's DevTox GLR-Endo Assay, Deisenroth Lab (AID 2284420)
# How it was run: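 Viability in differentiating RUES2-GLR cultures is scored by fluorescent nuclear counts after 48 h and two 24-hourly chemical treatments, as percent change from the 0.2% DMSO control.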
# [8] = tested on: SRY-box transcription factor 2 (SOX2) Protein Expression, Deisenroth Lab, SOX2 (gene 6657); assay: CCTE_Deisenroth_DEVTOX-GLR_Pluri_SOX2: CCTE's DevTox GLR-Pluri Assay Evaluation of SRY-box transcription factor 2 (SOX2) Protein Expression, Deisenroth Lab (AID 2284428)
# How it was run: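 SOX2 expression frequency is scored in a human pluripotent reporter line, RUES2-GLR, exposed to chemicals twice over 48 h. Imaging-based SOX2+ cell percentage is normalized as change versus 0.2% DMSO.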
# [9] = tested on: Brachyury (BRA) Protein Expression, Deisenroth Lab, TBXT (gene 6862); assay: CCTE_Deisenroth_DEVTOX-GLR_Pluri_BRA: CCTE's DevTox GLR-Pluri Assay Evaluation of Brachyury (BRA) Protein Expression, Deisenroth Lab (AID 2284429; active = hit-call score of the fitted dose curve at least 0.9, where 1 is the maximum)
# How it was run: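 Mesoderm readout after 48 h differentiation of human RUES2-GLR cells, dosed twice (24-h intervals) at 1 nM - 200 uM. BRA+ frequency from fluorescence imaging of fixed, nuclear-stained cells, DMSO-corrected.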
# [10] = CCTE_Deisenroth_DEVTOX-GLR_Pluri_CellCount: Viability Assessment in CCTE's DevTox GLR-Pluri Assay Evaluation of Total Cell Counts, Deisenroth Lab (AID 2284430)
# How it was run: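 Cytotoxicity readout: fluorescent nuclei counts by high-content imaging, expressed as percent change relative to 0.2% DMSO. Human RUES2-GLR pluripotent line differentiated 48 h, dosed twice at 24-h intervals across 1 nM - 200 uM (10 points).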
smiles,measurement,setting,value
CC(C)(C)c1ccc(CSc2cnn(C(C)(C)C)c(=O)c2Cl)cc1,AC50,[1],7.59 µM (active)
same,AC50,[2],50 µM (active)
N#Cc1nn(-c2c(Cl)cc(C(F)(F)F)cc2Cl)c(N)c1S(=O)C(F)(F)F (configuration not stated),outcome,[1],inactive
same,outcome,[2],inactive
COC(=O)c1ccccc1C(=O)OC,outcome,[3],inactive
same,outcome,[4],inactive
same,outcome,[5],inactive
same,outcome,[6],inactive
same,outcome,[7],inactive
same,outcome,[8],inactive
same,outcome,[9],inactive
same,outcome,[10],inactive
